Bioassay records: PubChem, National Center for Advancing Translational Sciences (NCATS)
IMPase inh: IMPase inhibition in cells. 120,000 tested, under 10 active. inhibition (IP1 accumulation), % at 46.1 µM. CHO-M1 cells, IP1 accumulation, HTRF TR-FRET ratio. P97697; active means well fitted curve in the direction sought with a large enough effect in the signal ratio, not every such curve was filed as active; inconclusive means small, poorly fitted or top-dose-only effect, or a change in a side signal; inactive means no such curve, though single readings can be large or run the other way; the % refers to the signal ratio;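 further: cells stimulated with carbachol in lithium chloride buffer; higher means more IMPase inhibition seen as more IP1 and lower FRET ratio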
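CHO-M1, 2000 cells/well, cultured 16–30 h; cpd up to 46 uM; carbachol (50 uM solution, stimulation buffer w/ 50 mM LiCl, pH 7.4), 30 min 37C; IP-One TR-FRET, 10 min RT; Ex 320/Em 665, 620; Hill-fit AC50.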
15-hLO-2 inh: blocks human 15-lipoxygenase 2 activity. purified 15hLO-2, xylenol orange hydroperoxide absorbance. Potency, µM (top dose mostly 57.1 µM), hits mostly inhibitors. 110,000 tested, 0.56% active. AID 881; further: nearly all actives have a fitted effect of over 60% in size
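Purified human 15hLO-2 (50 nM final) preincubated with compounds 15 min at room temperature in 25 mM Hepes pH 7.5, 0.01% Triton X-100, then 45 uM arachidonic acid added for 90 min; hydroperoxide detected via ferrous/xylenol orange, 573/405 nm absorbance ratio.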
12-hLO inh: inhibitors of human 12-lipoxygenase (ALOX12) | purified 12-hLO, xylenol orange hydroperoxide absorbance | P18054 | 150,000 tested, 0.12% active | Potency, µM (top dose mostly 57.1 µM), most hits filed as inhibitors; further: nearly all actives have a fitted effect of over 55% in size
Target sequence (P18054 whole entry, looked up): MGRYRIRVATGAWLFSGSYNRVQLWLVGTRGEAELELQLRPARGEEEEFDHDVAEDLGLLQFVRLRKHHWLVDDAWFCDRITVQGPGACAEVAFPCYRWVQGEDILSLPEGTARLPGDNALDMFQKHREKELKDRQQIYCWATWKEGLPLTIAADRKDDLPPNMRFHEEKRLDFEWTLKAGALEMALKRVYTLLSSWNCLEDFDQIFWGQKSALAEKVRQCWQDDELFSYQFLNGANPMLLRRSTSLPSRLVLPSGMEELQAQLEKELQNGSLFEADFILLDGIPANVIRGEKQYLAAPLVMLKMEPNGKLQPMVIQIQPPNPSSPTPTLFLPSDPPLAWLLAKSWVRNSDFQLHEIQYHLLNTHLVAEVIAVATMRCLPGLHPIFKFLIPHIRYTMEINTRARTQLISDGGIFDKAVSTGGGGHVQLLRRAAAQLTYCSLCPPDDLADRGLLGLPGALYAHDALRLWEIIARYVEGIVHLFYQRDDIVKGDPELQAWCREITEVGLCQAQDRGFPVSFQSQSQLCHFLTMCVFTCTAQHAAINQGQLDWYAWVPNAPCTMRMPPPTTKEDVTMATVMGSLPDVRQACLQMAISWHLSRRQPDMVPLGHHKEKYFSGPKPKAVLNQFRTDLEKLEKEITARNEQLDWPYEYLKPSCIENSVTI
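Purified human 12hLO (150 nM final) was preincubated with compounds for 15 min at room temperature in 25 mM Hepes pH 7.0, 0.01% Triton X-100, then reacted with 40 uM arachidonic acid for 30 min. Hydroperoxide was detected with ferrous iron/xylenol orange.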
PNC assembly inh: perinucleolar compartment assembly inhibition | PC3M PTB-GFP, PNC prevalence imaging, 16 h; active compounds read low | activity change (PNC), negative = inhibition, % at 10 µM | 140,000 tested, 3.1% active | AID 2417;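 active means readout at or below -70, meaning at least 70% loss of cells showing the perinucleolar compartment, a nuclear body marking cancer cells; inconclusive means readout between -30 and a set limit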
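Read-out is percentage of cells bearing a perinucleolar compartment, from automated 20x imaging of fixed, Hoechst-stained PC3M PTB-GFP cells. Cells were seeded 4 h, then exposed 16 h to compound (23 nl of library stock) in duplicate plates.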
Each line names hits and unclear results; the compound was inactive in the other large screens. Rows were chosen to be rich in hits. Some 3% of all compounds tested hit in one or more screens of this group. Unless noted, the call rests on the fitted dose curve; in most records, active means well fitted curve in the direction sought with a large enough effect; inconclusive means small, poorly fitted or top-dose-only effect, or another doubt; inactive means no such curve, though single readings can be large; an effect the other way counts as inactive or inconclusive.

CC(C)Oc1ccccc1C1CC(=O)Nc2cc3c(cc21)OCCO3 (configuration not stated)	PNC assembly inh -96.9
CCn1cc(C(=O)Nc2ccc(C)c([N+](=O)[O-])c2)cn1	PNC assembly inh -86.6 (no result: IMPase inh, 15-hLO-2 inh)
COCCN(CC(=O)NCc1ccc2c(c1)OCO2)C(=O)CCC(=O)Nc1nccs1	PNC assembly inh -100.0 (no result: 15-hLO-2 inh)
Cc1c(C(=O)Nc2ccc3c(c2)CCC3)cccc1[N+](=O)[O-]	PNC assembly inh -113.8 (no result: IMPase inh, 15-hLO-2 inh)
CN1CCN(c2ncc3ncc(=O)n(C[C@H]4CCCO4)c3n2)CC1	none (no result: IMPase inh, 12-hLO inh, PNC assembly inh)
C/C1=C2N=C(/C=C3N=C(/C(C)=C4\[N-]C(C)(C5N=C1C(C)(CCC(=O)NCC(C)OP(=O)([O-])O[C@H]1C(O)C(n6cnc7cc(C)c(C)cc76)O[C@@H]1CO)C5CC(N)=O)C(C)(CC(N)=O)C4CCC(N)=O)C(C)(CC(N)=O)C\3CCC(N)=O)C(C)(C)C/2CCC(N)=O.[CH2-]C1OC(n2cnc3c(N)ncnc32)C(O)C1O.[Co] (some centres not stated)	none (no result: IMPase inh, PNC assembly inh)
Cc1ccc(C)c(-c2ccc(C(=O)O)o2)c1	none (no result: IMPase inh, PNC assembly inh)
OCCN1CCN(C(c2cccs2)c2ccc3cccnc3c2O)CC1 (configuration not stated)	12-hLO inh 14.1µM
Cc1ccc(Nc2nnc(SCC(=O)Nc3ccccc3[N+](=O)[O-])s2)cc1	PNC assembly inh -119.3 (no result: 15-hLO-2 inh)
Cc1cc(C)cc(OCC(=O)OC/C(O)=C(\C#N)c2nc3ccccc3[nH]2)c1	none (no result: 15-hLO-2 inh)
O=C(c1ccc(Cl)cc1)c1nnc(-c2ccncc2)o1	PNC assembly inh -82
O=C(c1cccc(F)c1)N1CCC2(CC1)CCN(C(c1ccccc1)c1ccccc1)CC2	none (no result: IMPase inh, PNC assembly inh)
Cc1noc(C)c1C(=O)N1CCN(Cc2ccccc2)CC1	none
CCOc1ccc(OCCN2CCCCC2)cc1	PNC assembly inh -87.6 (no result: IMPase inh, 15-hLO-2 inh)
C(=N/Nc1nnc2c(n1)[nH]c1ccccc12)/c1cccnc1	none (no result: IMPase inh, PNC assembly inh)
O=C(N/N=C/c1cccs1)/C(=C/c1ccccc1)NC(=O)c1ccccc1	none (no result: 15-hLO-2 inh)
Cc1cn(C2OC(COC(=O)c3ccccc3)C(O)C2O)c(=O)[nH]c1=O (configuration not stated)	PNC assembly inh -88.6
CCS(=O)(=O)N1CCN(C2CCC(C)CC2)CC1 (configuration not stated)	none
CC1(C(=O)CSc2ncn[nH]2)CCC(=O)O1 (configuration not stated)	none
COc1cccc(-c2nc(S(=O)(=O)c3ccc(C)cc3)c(N3CCCCC3)o2)c1	none (no result: 15-hLO-2 inh, 12-hLO inh, PNC assembly inh)
Cc1cn(C2OC(COC(=O)c3ccccc3)C(OC(=O)c3ccccc3)C2OC(=O)c2ccccc2)c(=O)[nH]c1=O (configuration not stated)	PNC assembly inh -118.9 (no result: 15-hLO-2 inh)
CC(NC(=O)CSc1nnc(-c2cc3cc(Cl)ccc3o2)n1C)c1ccccc1 (configuration not stated)	PNC assembly inh -118.9 (no result: 15-hLO-2 inh)
CS(=O)(=O)c1ccc(N)cc1	PNC assembly inh -88.3
COCCCNCCOCCOc1ccccc1-c1ccccc1	none (no result: IMPase inh, 15-hLO-2 inh)
CC(C)(C)NCCOCCOc1ccccc1-c1ccccc1	PNC assembly inh -106.4 (no result: 15-hLO-2 inh)
Cc1ccc(C(=O)Nc2ccc3c4c(cccc24)CC3)cc1[N+](=O)[O-]	PNC assembly inh -81.3 (no result: 15-hLO-2 inh)
CCOC(=O)C1CCN(c2cc3c(cc2NC(=O)c2ccc(Cl)cc2)n(C)c(=O)n3C)CC1	none (no result: 15-hLO-2 inh, 12-hLO inh, PNC assembly inh)
Cc1cc(OCCn2cnc3ccccc3c2=O)ccc1[N+](=O)[O-]	PNC assembly inh inconclusive (no result: IMPase inh, 15-hLO-2 inh)
O=C(Nc1ccn(Cc2ccccc2F)n1)c1ccc(COc2ccc(Br)cc2)cc1	PNC assembly inh -108.4
Cn1c(N2CCOCC2)c(/C=N/OC(=O)c2ccc(F)cc2)c2ccccc21	PNC assembly inh -99.1
COc1ccccc1-c1cc(C(=O)Nc2cc(C)nn2-c2ccccc2)no1	PNC assembly inh -129.2
COC(=O)c1ccccc1NC(=O)CSc1nc(O)cc(=O)n1C1CCCC1	PNC assembly inh -88.8
Cc1cc(NC(=O)CSc2nc3ccccc3c(=O)n2C2CCCC2)no1	PNC assembly inh -82.8
COc1cccc(/C=C/C(=O)O)c1C(C)C	none (no result: IMPase inh, PNC assembly inh)
Cc1ccc(NC(=O)c2ccccc2N(C)S(=O)(=O)c2ccccc2)c(C)c1	none (no result: IMPase inh, 15-hLO-2 inh)
Clc1ccc2c(c1)C(C1=NCCN1)c1ccccc1CS2 (configuration not stated)	PNC assembly inh inconclusive (no result: IMPase inh, 15-hLO-2 inh)
CC1CCC2CC1C2(C)C (configuration not stated)	none (no result: IMPase inh, PNC assembly inh)
NCC1O[C@H](O[C@@H]2C(O)[C@H](O[C@H]3OC(CO)C(O)C(N)C3O)[C@@H](N)C[C@H]2N)[C@@H](N)CC1O (some centres not stated)	none (no result: IMPase inh, PNC assembly inh)
CN(C)S(=O)(=O)n1ccnc1	none
